Test results taken from publication PMC12864922, “TDP-43 directly inhibits mRNA accumulation in neurites through modulation of mRNA stability”.
Over roughly 9,900 sequences, “r (bound/input frequency ratio)” has its median near 0.7; the highest 2% begin near 6.5. For the sample, the highest values were picked, then their nearest neighbours and some sequences at random.

B1: ENSMUSG00000042529.155|Kcnj12|40:44 (ssRNA)
RNA: GGGAGUUCUACAGUCCGACGAUCGCUUCGAUAUCCGCAUGCUAAGAGUGGGUGCUUCUUAGAAAAGGACACUCAGGAAAUUACAUACGGGUCUGGGUCCCACAUCCCCAGGAAGUGGGUCAGCCCCACGUCCCCCGCUGGACUCACAGCUUGAGUUGUGCCUUAGAGACUCUGGUUGUCUGGCUUCCGUCAUUUCUGGUUUUCUCAGACUUGUUUAAUCUUUCCCUACUGCCCUAAGUCCACUCAUGAAGCUCCCCAGGCCCUUCUGAGAUUGCAGAGGCUGCUUGCUCAUAGCCAUGACCCUCUCUUGCGGUCGCACUAGUGUGGAAUUCUCGGGUGUCAAGG
B2: ENSMUSG00000031028.502|Tub (ssRNA)
RNA: GGGAGUUCUACAGUCCGACGAUCGCUUCGAUAUCCGCAUGCUACAAGUAAGGUGUGUGCCUCUGGGAAGACAGGAGUCGGAAGCCAAGGUGUGUGGCAACAGUCUGGAAGAGAGCUUUUGGUAAUCAUACCGUCUUCAGUGACAAGGCAACAAUGCUGUAAAGUGGGUUUGUUUGGUUUUGUUUUUUCUUUCUCUUUUAUGGAAAUGGCAGGUCUAUUUGCCUCAAACGUUAUGUAGAAGUAGUUCUAAGUUUAACAAGCAAUAGAGAUGACUGCUUAGCUAGGAUCUGCAGGGAGCUCUGCUCUCUUGCGGUCGCACUAGUGUGGAAUUCUCGGGUGUCAAGG
B3: ENSMUSG00000042529.125|Kcnj12|220:224 (ssRNA)
RNA: GGGAGUUCUACAGUCCGACGAUCGCUUCGAUAUCCGCAUGCUAGUGGGGCCCACUAGGGUGAAUCUGGCUUGCUCUUCUGUUUGAUGUUGUUGUACCUCAGCUGCCUCAGGGCUGGGUUUAGACACCCCUUCCCCCACCCCCACUCCGUACUCCCUGUUGUGCUUCCCUUCCUAUUUAGUCCCAGGUCUCCACCCCUUGCAGCGAGGGGGCAUAGGAAACACCAGAGUGGGUGCUUCUUAGAAAAGGACACUCAGGAAAUUACAUACGGGUCUGGGUCCCACAUCCCCAGGAAGUGGGUCAGCCUCUUGCGGUCGCACUAGUGUGGAAUUCUCGGGUGUCAAGG
B4: ENSMUSG00000031028.204|Tub|197:201;203:208 (ssRNA)
RNA: GGGAGUUCUACAGUCCGACGAUCGCUUCGAUAUCCGCAUGCUACUCUUCCCAGUUCCAGAGAUGAAACCCCUCCGAGUUAAUGUAUAAGGUUGGAAACCUUUCAGUAGGGAAUCAGGCAGUUCCCUGUUGAAAGUUGUCUGAGUUUUUGCACACCAUUCUGAUCUGAUGUGGCCUGUGCCUGGCUCCUCUAUGAGGACUUCGAGCUGUGCACAGACCUUAGCAGGACCACUGCACACUUACACACACACACACAGGCAGCCCAAGGGUUCUGGGGCUGGGCUUGGACACGCCCUCCAUUGGGACUCUUGCGGUCGCACUAGUGUGGAAUUCUCGGGUGUCAAGG
B5: ENSMUSG00000032194.8|Kank2 (ssRNA)
RNA: GGGAGUUCUACAGUCCGACGAUCGCUUCGAUAUCCGCAUGCUAGCCGAGGAGUGAAUACAGGGAGGAGCCAGUGAGUCCCCCAGGACCCACCAGCCACAAGCCACGCAUCAAACCGUCCCUCCUCCAUCCCUCUGUCCCAUUCUGCCUCGGCAUUCCUCAGCCCCUGAACUUCCCUGAGGGAGCCCUGACAUCUACCAGGCUCAAGCUCCUGGAAGCCUUUCCCAGCACCCUGGGUUCAAAGCCAGAAAGCCAAGCUACAUUCUCCUCCCAGUUGGCACCAGUUGACAACGCCUUGGGUGUGGCUCUUGCGGUCGCACUAGUGUGGAAUUCUCGGGUGUCAAGG
B6: ENSMUSG00000031028.492|Tub|69:75;106:112 (ssRNA)
RNA: GGGAGUUCUACAGUCCGACGAUCGCUUCGAUAUCCGCAUGCUAUUUAAAUGAACAUGGGGUGGUGAUGGUGCCUUAACAAUCUUGACACUAAGGUGAAGCAAGCAAGUAAGCACACACCCUCUGGGAAGACAGGAGUCGGAAGCCAAGCACACACGCAACAGUCUGGAAGAGAGCUUUUGGUAAUCAUACCGUCUUCAGUGACAAGGCAACAAUGCUGUAAAGUGGGUUUGUUUGGUUUUGUUUUUUCUUUCUCUUUUAUGGAAAUGGCAGGUCUAUUUGCCUCAAACGUUAUGUAGAAGUAGCUCUUGCGGUCGCACUAGUGUGGAAUUCUCGGGUGUCAAGG
B7: ENSMUSG00000061578.750|Ksr2 (ssRNA)
RNA: GGGAGUUCUACAGUCCGACGAUCGCUUCGAUAUCCGCAUGCUACAAGUUUGAGUCUCCAUAUGGGCCCUUCCUGUCCUCAUGCCCUGCCUGUCUUCAUUCCACCCAUCCACCCUCCUAAGGAUUGGUCUUGUUCCGAGAGUGAUCCUGGUAACGCCAAGCCUCCCUCUGCCCCUGUGUUGGCUUCUGUGACGGACUACCACACACCAAGAGGUUUUUCACAGUGAAGAUGUAUGCUCUCACCAUCCUACAGAUGCAAAGACCAAACACAAAGUGUCUGCAUGACCUUCCCCCUCUGGAAUUUGCUCUUGCGGUCGCACUAGUGUGGAAUUCUCGGGUGUCAAGG
B8: ENSMUSG00000028439.176|Fam219a (ssRNA)
RNA: GGGAGUUCUACAGUCCGACGAUCGCUUCGAUAUCCGCAUGCUAGUAUGGUAUGCACAUGUGUGUGCAUGUGUGUGUGCCUGUGUGUGUGCGUGUGCGUGUGUGUAUGUGUGUGCGUGUGUGUGUGUGUGUGUUGUACCCGAGUGUGUGUUGAGCCUAUCUGUCCAGGGAACCAGAUUGGUGUCCGAGAUGAGGAAAUGGCUGUGGCCUGGGAAAUCAGUGAGAGGCCGCUUGGGAAUGAGAAUGCAGUGGACUGAAAGCACAGCCUGGCCAUCUGGAACCUGGGUUCUGGUCCCAGCCUCGGCCUCUUGCGGUCGCACUAGUGUGGAAUUCUCGGGUGUCAAGG
B9: ENSMUSG00000028439.174|Fam219a (ssRNA)
RNA: GGGAGUUCUACAGUCCGACGAUCGCUUCGAUAUCCGCAUGCUAUGGUAUGGUAUGGUAUGGUAUGCACAUGUGUGUGCAUGUGUGUGUGCCUGUGUGUGUGCGUGUGCGUGUGUGUAUGUGUGUGCGUGUGUGUGUGUGUGUGUUGUACCCGAGUGUGUGUUGAGCCUAUCUGUCCAGGGAACCAGAUUGGUGUCCGAGAUGAGGAAAUGGCUGUGGCCUGGGAAAUCAGUGAGAGGCCGCUUGGGAAUGAGAAUGCAGUGGACUGAAAGCACAGCCUGGCCAUCUGGAACCUGGGUUCUGGUCUCUUGCGGUCGCACUAGUGUGGAAUUCUCGGGUGUCAAGG
B10: ENSMUSG00000028439.174|Fam219a|3:22;27:34;37:46;49:58;60:64;66:82;84:101;111:118 (ssRNA)
RNA: GGGAGUUCUACAGUCCGACGAUCGCUUCGAUAUCCGCAUGCUAUGCAUACCAUACCAUACCAUACCACAACACACACCAACACACACACCCACACACACACCCACACCCACACACAUACACACACCCACACACACACACACACAUGUACCCGACACACACAUGAGCCUAUCUGUCCAGGGAACCAGAUUGGUGUCCGAGAUGAGGAAAUGGCUGUGGCCUGGGAAAUCAGUGAGAGGCCGCUUGGGAAUGAGAAUGCAGUGGACUGAAAGCACAGCCUGGCCAUCUGGAACCUGGGUUCUGGUCUCUUGCGGUCGCACUAGUGUGGAAUUCUCGGGUGUCAAGG
B11: ENSMUSG00000028439.172|Fam219a (ssRNA)
RNA: GGGAGUUCUACAGUCCGACGAUCGCUUCGAUAUCCGCAUGCUAUAUGGUAUGGUAUGGUAUGGUAUGGUAUGGUAUGCACAUGUGUGUGCAUGUGUGUGUGCCUGUGUGUGUGCGUGUGCGUGUGUGUAUGUGUGUGCGUGUGUGUGUGUGUGUGUUGUACCCGAGUGUGUGUUGAGCCUAUCUGUCCAGGGAACCAGAUUGGUGUCCGAGAUGAGGAAAUGGCUGUGGCCUGGGAAAUCAGUGAGAGGCCGCUUGGGAAUGAGAAUGCAGUGGACUGAAAGCACAGCCUGGCCAUCUGGAACCUCUUGCGGUCGCACUAGUGUGGAAUUCUCGGGUGUCAAGG
B12: ENSMUSG00000028439.175|Fam219a (ssRNA)
RNA: GGGAGUUCUACAGUCCGACGAUCGCUUCGAUAUCCGCAUGCUAGGUAUGGUAUGGUAUGCACAUGUGUGUGCAUGUGUGUGUGCCUGUGUGUGUGCGUGUGCGUGUGUGUAUGUGUGUGCGUGUGUGUGUGUGUGUGUUGUACCCGAGUGUGUGUUGAGCCUAUCUGUCCAGGGAACCAGAUUGGUGUCCGAGAUGAGGAAAUGGCUGUGGCCUGGGAAAUCAGUGAGAGGCCGCUUGGGAAUGAGAAUGCAGUGGACUGAAAGCACAGCCUGGCCAUCUGGAACCUGGGUUCUGGUCCCAGCCUCUUGCGGUCGCACUAGUGUGGAAUUCUCGGGUGUCAAGG
B13: ENSMUSG00000028439.173|Fam219a (ssRNA)
RNA: GGGAGUUCUACAGUCCGACGAUCGCUUCGAUAUCCGCAUGCUAAUGGUAUGGUAUGGUAUGGUAUGGUAUGCACAUGUGUGUGCAUGUGUGUGUGCCUGUGUGUGUGCGUGUGCGUGUGUGUAUGUGUGUGCGUGUGUGUGUGUGUGUGUUGUACCCGAGUGUGUGUUGAGCCUAUCUGUCCAGGGAACCAGAUUGGUGUCCGAGAUGAGGAAAUGGCUGUGGCCUGGGAAAUCAGUGAGAGGCCGCUUGGGAAUGAGAAUGCAGUGGACUGAAAGCACAGCCUGGCCAUCUGGAACCUGGGUCUCUUGCGGUCGCACUAGUGUGGAAUUCUCGGGUGUCAAGG
B14: ENSMUSG00000028439.170|Fam219a (ssRNA)
RNA: GGGAGUUCUACAGUCCGACGAUCGCUUCGAUAUCCGCAUGCUAUGUAUGAUAUGGUAUGGUAUGGUAUGGUAUGGUAUGGUAUGGUAUGCACAUGUGUGUGCAUGUGUGUGUGCCUGUGUGUGUGCGUGUGCGUGUGUGUAUGUGUGUGCGUGUGUGUGUGUGUGUGUUGUACCCGAGUGUGUGUUGAGCCUAUCUGUCCAGGGAACCAGAUUGGUGUCCGAGAUGAGGAAAUGGCUGUGGCCUGGGAAAUCAGUGAGAGGCCGCUUGGGAAUGAGAAUGCAGUGGACUGAAAGCACAGCCUGCUCUUGCGGUCGCACUAGUGUGGAAUUCUCGGGUGUCAAGG
B15: ENSMUSG00000028439.171|Fam219a (ssRNA)
RNA: GGGAGUUCUACAGUCCGACGAUCGCUUCGAUAUCCGCAUGCUAAUAUGGUAUGGUAUGGUAUGGUAUGGUAUGGUAUGGUAUGCACAUGUGUGUGCAUGUGUGUGUGCCUGUGUGUGUGCGUGUGCGUGUGUGUAUGUGUGUGCGUGUGUGUGUGUGUGUGUUGUACCCGAGUGUGUGUUGAGCCUAUCUGUCCAGGGAACCAGAUUGGUGUCCGAGAUGAGGAAAUGGCUGUGGCCUGGGAAAUCAGUGAGAGGCCGCUUGGGAAUGAGAAUGCAGUGGACUGAAAGCACAGCCUGGCCAUCCUCUUGCGGUCGCACUAGUGUGGAAUUCUCGGGUGUCAAGG

Target: TDP-43 (Homo sapiens, UniProt Q13148 1-414)
Sequence (Q13148 whole entry): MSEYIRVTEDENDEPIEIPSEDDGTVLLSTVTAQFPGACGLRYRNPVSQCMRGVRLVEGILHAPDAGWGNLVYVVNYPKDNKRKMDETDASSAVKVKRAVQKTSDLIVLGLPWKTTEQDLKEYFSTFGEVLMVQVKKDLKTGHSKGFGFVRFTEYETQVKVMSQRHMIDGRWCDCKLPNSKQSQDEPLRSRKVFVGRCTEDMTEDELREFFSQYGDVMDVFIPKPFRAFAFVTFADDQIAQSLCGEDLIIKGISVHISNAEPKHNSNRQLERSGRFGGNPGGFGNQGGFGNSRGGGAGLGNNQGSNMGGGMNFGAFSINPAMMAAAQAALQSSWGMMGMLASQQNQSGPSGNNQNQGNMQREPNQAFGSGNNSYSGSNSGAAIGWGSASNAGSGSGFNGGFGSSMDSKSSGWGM
Assay: RNA Bind-n-Seq with designed 260-mer pool; 25 mM Tris-HCl, 150 mM KCl, 3 mM MgCl2, BSA (printed 500 mg/mL), 20 units/mL SUPERase IN; pH not stated; 500 nM RNA pool, 1 h, 4 C; TDP-43 5, 50, 500 nM; high values mean tight binding
Conditions: protein: recombinant; tags: SBP (GST cleaved off with PreScission; pGEX-GST-SBP)
Method in brief: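 The incubation lasted 1 h at 4 °C and used 500 nM of an in vitro-transcribed 260-nt 3′ UTR oligo pool with recombinant SBP-tagged TDP-43 at 5, 50 or 500 nM immobilized on streptavidin beads. It took place in 25 mM Tris-HCl, 150 mM KCl, 3 mM MgCl2, BSA and SUPERase IN. Bound RNA was washed, eluted with biotin, converted to cDNA, PCR-amplified and sequenced to give R, each oligo's normalized abundance in the bound sample divided by that in input. Two independent protein batches provided the duplicates.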

Q: How did the binding signal turn out when B1 was run?
A: 0.524 R (bound/input frequency ratio)

Q: B2 was tested. Which binding signal did it give?
A: 0.806 R (bound/input frequency ratio)

Q: B3 was tested. Which binding signal did it give?
A: 0.802 R (bound/input frequency ratio)

Q: With B4 as the binder, how does the binding signal read?
A: 1.16 R (bound/input frequency ratio)

Q: For B5, which binding signal is on record?
A: 1.4 R (bound/input frequency ratio)

Q: B6 was tested. Which binding signal did it give?
A: 0.828 R (bound/input frequency ratio)

Q: How did the binding signal turn out when B7 was run?
A: 0.725 R (bound/input frequency ratio)

Q: B8 was tested. Which binding signal did it give?
A: 5.69 R (bound/input frequency ratio)

Q: With B9 as the binder, how does the binding signal read?
A: 7.57 R (bound/input frequency ratio)

Q: With B10 as the binder, how does the binding signal read?
A: 1.59 R (bound/input frequency ratio)

Q: With B11 as the binder, how does the binding signal read?
A: 6.41 R (bound/input frequency ratio)

Q: B12 was tested. Which binding signal did it give?
A: 7.42 R (bound/input frequency ratio)

Q: For B13, which binding signal is on record?
A: 6.03 R (bound/input frequency ratio)

Q: With B14 as the binder, how does the binding signal read?
A: 6.06 R (bound/input frequency ratio)

Q: How did the binding signal turn out when B15 was run?
A: 8.2 R (bound/input frequency ratio)
